Results published in PubChem BioAssay (NCI).
Several values for one entry are separate records, joined by “and”; a condition that tells them apart may be missing. Identical values can stand only once. About 83,000 compounds went through this panel and 20% of them were active in at least one assay; those are over-represented in the sample as a whole.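 A percent growth of 40 corresponds to 60% growth inhibition; 0 means no net growth; -100 means all cells died. Active threshold: below 10.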 Activity calls are given as the source filed them.

Legend:
Assay in all cases: NCI-60 one-dose screen, 48 h (100 = growth as untreated, 0 = no growth, -100 = all killed)
SR leukemia = settings: 10 µM unless noted
RPMI-8226 leukemia = settings: 10 µM unless noted
OVCAR-8 ovarian = settings: 10 µM unless noted
OVCAR-5 ovarian = settings: 10 µM unless noted
OVCAR-4 ovarian = settings: 10 µM unless noted
SK-OV-3 ovarian = settings: 10 µM unless noted
IGROV1 ovarian = settings: 10 µM unless noted
OVCAR-3 ovarian = settings: 10 µM unless noted
HS 578T breast = settings: 10 µM unless noted
NCI/ADR-RES ovarian = settings: 10 µM unless noted
T-47D breast = settings: 10 µM unless noted
BT-549 breast = settings: 10 µM unless noted
MDA-MB-435 melanoma = settings: 10 µM unless noted
SW-620 colon = settings: 10 µM unless noted
MCF7 breast = tested on: MCF7 breast
HCT-116 colon = settings: 10 µM unless noted
HCC-2998 colon = settings: 10 µM unless noted
KM12 colon = settings: 10 µM unless noted

Measured: growth

O=C1C=CC[C@H](/C=C/c2ccccc2)O1
132% (inactive) and 7.79% (active): SK-OV-3 ovarian
17.5% (inactive) and 4.07% (active): MDA-MB-435 melanoma
24.9% (inactive) and 4.24% (active): BT-549 breast
-35.5% (active) and 15.7% (inactive): IGROV1 ovarian
active: SR leukemia 5.19% | RPMI-8226 leukemia -34.8% | OVCAR-3 ovarian 1.02% and -41.3% | MCF7 breast; 10 µM unless noted 0.837% and 1.92% | HCT-116 colon 5.79% and -18.5%
67.9% (inactive) and 9.64% (active): T-47D breast
inactive: OVCAR-8 ovarian 21.2% and 14.4% | OVCAR-5 ovarian 57.6% and 54.9% | OVCAR-4 ovarian 36% and 33.6% | HS 578T breast 25.4% and 19.5% | NCI/ADR-RES ovarian 34% and 28.9% | HCC-2998 colon 26.1% and 32.3% | KM12 colon 43.1% and 35.6%
16.4% (inactive) and -39.2% (active): SW-620 colon

CCOC(=O)CN1CCC(C(=O)OCC)CC1
inactive: SR leukemia 124% | RPMI-8226 leukemia 95.8% | OVCAR-8 ovarian 106% | OVCAR-5 ovarian 104% | OVCAR-4 ovarian 108% | SK-OV-3 ovarian 99.1% | IGROV1 ovarian 122% | OVCAR-3 ovarian 117% | HS 578T breast 106% | NCI/ADR-RES ovarian 110% | T-47D breast 102% | BT-549 breast 105% | MDA-MB-435 melanoma 114% | SW-620 colon 108% | MCF7 breast; 10 µM unless noted 103% | HCT-116 colon 98.1% | HCC-2998 colon 103% | KM12 colon 109%

CCOP(C)(=O)/C(Cc1ccc(OC)c(OC)c1)=N\O (stereo not given)
inactive: SR leukemia 105% | RPMI-8226 leukemia 99.3% | OVCAR-8 ovarian 114% | OVCAR-5 ovarian 96.6% | OVCAR-4 ovarian 107% | SK-OV-3 ovarian 115% | IGROV1 ovarian 104% | OVCAR-3 ovarian 111% | HS 578T breast 94.9% | NCI/ADR-RES ovarian 95.7% | T-47D breast 115% | BT-549 breast 115% | MDA-MB-435 melanoma 104% | SW-620 colon 99.2% | MCF7 breast; 10 µM unless noted 104% | HCT-116 colon 103% | HCC-2998 colon 98.5% | KM12 colon 101%

Nc1[nH][nH]c(=O)c1N=Nc1ccccc1
inactive: SR leukemia 125% and 98.6% | RPMI-8226 leukemia 110% | OVCAR-8 ovarian 102% and 108% | OVCAR-5 ovarian 101% and 109% | OVCAR-4 ovarian 99.6% | SK-OV-3 ovarian 101% and 107% | IGROV1 ovarian 109% and 104% | OVCAR-3 ovarian 106% and 111% | HS 578T breast 107% and 130% | NCI/ADR-RES ovarian 106% and 105% | T-47D breast 113% and 102% | BT-549 breast 101% and 133% | MDA-MB-435 melanoma 103% and 99.7% | SW-620 colon 97.5% and 114% | MCF7 breast; 10 µM unless noted 92.9% and 94.5% | HCT-116 colon 104% and 102% | HCC-2998 colon 97.9% and 104% | KM12 colon 105% and 106%

Clc1ccc2c(c1)N(C1CCCN(Cc3ccccc3)C1)c1ccccc1S2 (stereo not given)
inactive: SR leukemia 16.1% | RPMI-8226 leukemia 25.9% | OVCAR-8 ovarian 37.9% | OVCAR-5 ovarian 73.4% | OVCAR-4 ovarian 79.9% | SK-OV-3 ovarian 26.8% | IGROV1 ovarian 43.8% | OVCAR-3 ovarian 53.3% | HS 578T breast 14.4% | NCI/ADR-RES ovarian 24.8% | T-47D breast 69% | BT-549 breast 61.2% | SW-620 colon 22.6% | MCF7 breast; 10 µM unless noted 18.4% | HCT-116 colon 12.1% | HCC-2998 colon 23% | KM12 colon 33.7%
active: MDA-MB-435 melanoma 5.2%

O=C1CCC(=O)N1CC1CC2CCC1C2 (stereo not given)
inactive: SR leukemia 84.7% and 78.9% | RPMI-8226 leukemia 71.3% and 114% | OVCAR-8 ovarian 98.8% and 96.1% | OVCAR-5 ovarian 93.8% and 90.8% | OVCAR-4 ovarian 91.1% and 97.4% | IGROV1 ovarian 105% and 107% | OVCAR-3 ovarian 106% and 101% | HS 578T breast 115% and 102% | NCI/ADR-RES ovarian 110% and 104% | T-47D breast 100% and 79.2% | BT-549 breast 90.1% | MDA-MB-435 melanoma 93.3% and 95.9% | SW-620 colon 104% and 100% | MCF7 breast; 10 µM unless noted 99% and 95.9% | HCC-2998 colon 106% | KM12 colon 107% and 100%
-56.3% (active) and 84% (inactive): SK-OV-3 ovarian

CS(=O)(=O)c1nsc(N)n1
inactive: SR leukemia 98.8% | RPMI-8226 leukemia 106% | OVCAR-8 ovarian 104% | OVCAR-5 ovarian 97.3% | OVCAR-4 ovarian 103% | SK-OV-3 ovarian 95.4% | IGROV1 ovarian 101% | OVCAR-3 ovarian 107% | HS 578T breast 103% | NCI/ADR-RES ovarian 104% | T-47D breast 95% | BT-549 breast 107% | MDA-MB-435 melanoma 107% | SW-620 colon 100% | MCF7 breast; 10 µM unless noted 99.8% | HCT-116 colon 103% | HCC-2998 colon 98.4% | KM12 colon 105%

CCC(C)(O)CCC(C)(O)CC (stereo not given)
inactive: SR leukemia 97.4% | RPMI-8226 leukemia 108% | OVCAR-8 ovarian 102% | OVCAR-5 ovarian 114% | OVCAR-4 ovarian 111% | SK-OV-3 ovarian 99% | IGROV1 ovarian 103% | OVCAR-3 ovarian 107% | HS 578T breast 108% | NCI/ADR-RES ovarian 99.2% | T-47D breast 96% | BT-549 breast 107% | MDA-MB-435 melanoma 111% | SW-620 colon 112% | MCF7 breast; 10 µM unless noted 92.4% | HCC-2998 colon 87.7% | KM12 colon 103%

O=C(/C=C/C=C/c1ccc2c(c1)OCO2)N1CCCCC1
inactive: SR leukemia 92.4% and 86% | RPMI-8226 leukemia 102% and 124% | OVCAR-8 ovarian 101% and 97.4% | OVCAR-5 ovarian 96.4% | OVCAR-4 ovarian 103% and 96.8% | SK-OV-3 ovarian 101% and 102% | OVCAR-3 ovarian 121% and 104% | HS 578T breast 104% and 94.8% | NCI/ADR-RES ovarian 98% and 106% | T-47D breast 90.8% and 103% | BT-549 breast 108% | MDA-MB-435 melanoma 98.9% and 104% | SW-620 colon 106% and 101% | MCF7 breast; 10 µM unless noted 101% and 82.8% | HCT-116 colon 103% and 98.1% | HCC-2998 colon 102% and 130% | KM12 colon 98.2% and 95%
105% (inactive) and 6.71% (active): IGROV1 ovarian

COc1ccc(CCn2cnn3c(=O)c4ccccc4nc3c2=O)cc1OC
inactive: SR leukemia 99.4% and 90.8% | RPMI-8226 leukemia 95.7% and 92.2% | OVCAR-8 ovarian 104% and 110% | OVCAR-5 ovarian 99.8% and 121% | OVCAR-4 ovarian 97.3% and 112% | SK-OV-3 ovarian 112% and 108% | IGROV1 ovarian 115% | OVCAR-3 ovarian 103% and 115% | HS 578T breast 98.3% and 115% | NCI/ADR-RES ovarian 101% and 107% | T-47D breast 113% and 103% | BT-549 breast 91.4% and 114% | MDA-MB-435 melanoma 103% and 119% | SW-620 colon 101% and 112% | MCF7 breast; 10 µM unless noted 106% and 100% | HCT-116 colon 99.4% and 107% | HCC-2998 colon 104% and 111% | KM12 colon 94.4% and 103%

C#CCOC(=O)C(N)CS (stereo not given)
inactive: SR leukemia 102% | RPMI-8226 leukemia 102% | OVCAR-8 ovarian 110% | OVCAR-5 ovarian 79.9% | OVCAR-4 ovarian 101% | SK-OV-3 ovarian 101% | IGROV1 ovarian 104% | OVCAR-3 ovarian 103% | HS 578T breast 137% | NCI/ADR-RES ovarian 102% | BT-549 breast 108% | MDA-MB-435 melanoma 96.6% | SW-620 colon 97.1% | MCF7 breast; 10 µM 93% | MCF7 breast; 100 µM 90.4% and 76.4% | HCT-116 colon 101% | HCC-2998 colon 107% | KM12 colon 102%

CC(=O)Nc1ccc(OC(C)=O)cc1
2.42% (active) and 112% (inactive): KM12 colon
-28.8% (active) and 112% (inactive): HCC-2998 colon
2.02% (active) and 113% (inactive): OVCAR-3 ovarian
-25.4% (active) and 104% (inactive): RPMI-8226 leukemia
-4.1% (active) and 121% (inactive): SK-OV-3 ovarian
inactive: SR leukemia 115% | OVCAR-5 ovarian 35.7% and 97.5% | OVCAR-4 ovarian 98.7% | IGROV1 ovarian 23.7% and 113% | HS 578T breast 29.7% and 118% | T-47D breast 78.1% and 103% | SW-620 colon 26% and 94.2% | MCF7 breast; 10 µM unless noted 91.8%
-14.7% (active) and 104% (inactive): HCT-116 colon
-11.9% (active) and 106% (inactive): NCI/ADR-RES ovarian
-29.5% (active) and 107% (inactive): MDA-MB-435 melanoma
8% (active) and 101% (inactive): OVCAR-8 ovarian

NNc1ncnc2cccc(Cl)c12
inactive: SR leukemia 108% | RPMI-8226 leukemia 94.9% | OVCAR-8 ovarian 95.2% | OVCAR-5 ovarian 97.5% | OVCAR-4 ovarian 114% | SK-OV-3 ovarian 94.4% | IGROV1 ovarian 102% | OVCAR-3 ovarian 119% | HS 578T breast 98.4% | NCI/ADR-RES ovarian 102% | T-47D breast 90.6% | BT-549 breast 112% | MDA-MB-435 melanoma 115% | MCF7 breast; 10 µM unless noted 96.6% | HCT-116 colon 98.1% | HCC-2998 colon 104% | KM12 colon 106%
